Holding throughout (experiment): DAPPL (digital affinity profiling via proximity ligation, sequencing); 10 mM Tris-HCl pH 7.5, 50 mM NaCl, 1 mM DTT, 4% glycerol, room temperature, 30 min; GST-TFs on glutathione beads, 16-mer random dsDNA library, 0.1% formaldehyde crosslink after washing; high values mean tight binding
One test addresses T1, FLI1 (Homo sapiens, UniProt Q01543 1-452).
T1 sequence: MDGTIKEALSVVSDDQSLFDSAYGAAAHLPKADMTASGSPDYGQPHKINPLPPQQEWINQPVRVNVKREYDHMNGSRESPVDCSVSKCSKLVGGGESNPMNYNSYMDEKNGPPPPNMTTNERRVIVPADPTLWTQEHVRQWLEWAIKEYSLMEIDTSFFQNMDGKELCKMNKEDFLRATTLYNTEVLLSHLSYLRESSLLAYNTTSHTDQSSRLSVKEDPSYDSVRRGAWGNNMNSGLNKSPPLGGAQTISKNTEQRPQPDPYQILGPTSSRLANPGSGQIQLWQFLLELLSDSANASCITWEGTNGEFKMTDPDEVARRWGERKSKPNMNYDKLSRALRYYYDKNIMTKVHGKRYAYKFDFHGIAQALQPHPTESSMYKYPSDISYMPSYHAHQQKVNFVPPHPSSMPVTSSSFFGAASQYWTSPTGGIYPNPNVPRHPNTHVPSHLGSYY
Conditions: protein: recombinant; tags: N-terminal GST; dsDNA, one strand shown. In short, it runs like this:
(§1)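 The binding signal reported is, for every hexamer, its read frequency for a factor over its read frequency for the tag-only sample. Reads came from pools of yeast-expressed, GST-fused human transcription factors on glutathione beads, barcoded with DNA and mixed with that sample, which were incubated with 200 nmole of a random double-stranded 16-mer DNA library in Tris/NaCl/DTT/glycerol buffer at room temperature for 30 min. After washing, the pools were crosslinked with 0.1% formaldehyde, proximity-ligated with BsaI/T4 ligase for 1 h at 37 °C, PCR-amplified and sequenced on an Illumina NextSeq500.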

For the next test, the target named is T2, ELK1 (Homo sapiens, UniProt P19419 1-428).
T2 sequence: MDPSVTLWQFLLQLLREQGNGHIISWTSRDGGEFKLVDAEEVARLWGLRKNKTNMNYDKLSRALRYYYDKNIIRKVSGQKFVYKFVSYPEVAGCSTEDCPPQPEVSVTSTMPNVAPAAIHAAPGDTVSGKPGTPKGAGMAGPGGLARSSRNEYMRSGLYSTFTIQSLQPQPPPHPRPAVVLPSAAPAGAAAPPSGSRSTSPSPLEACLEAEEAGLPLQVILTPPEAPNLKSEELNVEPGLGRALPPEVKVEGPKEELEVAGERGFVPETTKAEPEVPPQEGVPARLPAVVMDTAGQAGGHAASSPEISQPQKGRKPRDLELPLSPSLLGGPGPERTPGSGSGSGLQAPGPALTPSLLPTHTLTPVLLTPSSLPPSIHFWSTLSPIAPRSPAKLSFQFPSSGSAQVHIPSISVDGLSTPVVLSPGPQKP
The note with it: protein: recombinant; tags: N-terminal GST; dsDNA, one strand shown. In short, it runs like this: as §1

A further test has as its target T3, GABPA (Homo sapiens, UniProt Q06546 1-454).
T3 sequence: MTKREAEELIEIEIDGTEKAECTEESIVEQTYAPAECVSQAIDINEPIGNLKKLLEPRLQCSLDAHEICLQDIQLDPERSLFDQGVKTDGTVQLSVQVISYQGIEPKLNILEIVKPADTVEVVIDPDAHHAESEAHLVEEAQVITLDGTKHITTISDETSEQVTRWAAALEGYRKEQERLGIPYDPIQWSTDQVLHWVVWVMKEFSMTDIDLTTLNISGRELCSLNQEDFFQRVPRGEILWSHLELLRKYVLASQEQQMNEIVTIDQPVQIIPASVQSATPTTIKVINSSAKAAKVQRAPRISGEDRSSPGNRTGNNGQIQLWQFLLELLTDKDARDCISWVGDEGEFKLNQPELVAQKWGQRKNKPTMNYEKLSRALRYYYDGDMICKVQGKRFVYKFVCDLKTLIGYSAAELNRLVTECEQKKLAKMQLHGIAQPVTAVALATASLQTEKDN
The note with it: protein: recombinant; tags: N-terminal GST; dsDNA, one strand shown. Put shortly: as §1

A further test concerns the target T4, ERG (Homo sapiens, UniProt P11308 1-479).
T4 sequence: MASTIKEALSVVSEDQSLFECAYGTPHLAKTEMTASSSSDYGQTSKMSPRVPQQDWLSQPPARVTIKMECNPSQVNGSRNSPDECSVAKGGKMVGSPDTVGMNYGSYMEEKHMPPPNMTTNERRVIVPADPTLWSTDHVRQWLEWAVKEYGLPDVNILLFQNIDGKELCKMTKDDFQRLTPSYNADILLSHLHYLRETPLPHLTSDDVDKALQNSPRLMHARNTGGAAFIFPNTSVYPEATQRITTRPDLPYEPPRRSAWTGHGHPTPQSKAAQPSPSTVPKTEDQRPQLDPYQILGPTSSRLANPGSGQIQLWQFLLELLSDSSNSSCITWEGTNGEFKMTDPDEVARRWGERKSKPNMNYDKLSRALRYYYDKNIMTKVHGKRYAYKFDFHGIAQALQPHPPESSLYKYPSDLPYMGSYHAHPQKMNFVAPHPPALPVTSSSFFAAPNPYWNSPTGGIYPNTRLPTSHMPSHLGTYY
Conditions: protein: recombinant; tags: N-terminal GST; dsDNA, one strand shown. In short, it runs like this: as §1

The target of the next test is ELF1 (Homo sapiens, UniProt P32519 1-619). Conditions: protein: recombinant; tags: N-terminal GST; dsDNA, one strand shown. Put shortly: as §1
The target in a further test is T5, EHF (Homo sapiens, UniProt Q9NZC4 1-300).
T5 sequence: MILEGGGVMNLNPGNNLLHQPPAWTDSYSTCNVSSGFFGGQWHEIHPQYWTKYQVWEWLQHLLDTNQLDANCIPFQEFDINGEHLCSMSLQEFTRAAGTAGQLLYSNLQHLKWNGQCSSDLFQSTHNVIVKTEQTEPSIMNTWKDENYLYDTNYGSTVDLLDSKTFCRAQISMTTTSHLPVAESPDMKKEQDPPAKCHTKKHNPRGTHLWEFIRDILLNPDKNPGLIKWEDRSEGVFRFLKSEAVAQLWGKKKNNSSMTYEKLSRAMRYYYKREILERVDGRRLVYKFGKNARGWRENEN
The note with it: protein: recombinant; tags: N-terminal GST; dsDNA, one strand shown. Put shortly:
as §1

Another test concerns the target SPI1 (Homo sapiens, UniProt P17947 1-270). Conditions: protein: recombinant; tags: N-terminal GST; dsDNA, one strand shown. In short, it runs like this:
as §1

Another test addresses SPIB (Homo sapiens, UniProt Q01892 1-262). Conditions: protein: recombinant; tags: N-terminal GST; dsDNA, one strand shown. In short, it runs like this: as §1
In another test the target is T6, ELK3 (Homo sapiens, UniProt P41970 1-407).
T6 sequence: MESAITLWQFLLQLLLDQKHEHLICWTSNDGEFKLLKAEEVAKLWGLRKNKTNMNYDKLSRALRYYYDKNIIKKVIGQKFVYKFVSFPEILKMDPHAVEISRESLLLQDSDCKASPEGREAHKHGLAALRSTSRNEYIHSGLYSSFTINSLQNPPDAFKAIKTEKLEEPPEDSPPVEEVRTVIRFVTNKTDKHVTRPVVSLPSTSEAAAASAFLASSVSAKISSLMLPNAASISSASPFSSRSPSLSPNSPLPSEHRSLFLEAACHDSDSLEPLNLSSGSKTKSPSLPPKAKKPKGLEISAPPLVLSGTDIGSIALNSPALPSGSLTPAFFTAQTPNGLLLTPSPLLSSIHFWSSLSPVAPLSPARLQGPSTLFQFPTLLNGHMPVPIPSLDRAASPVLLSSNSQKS
Conditions: protein: recombinant; tags: N-terminal GST; dsDNA, one strand shown. In short, it runs like this:
as §1

The target of a further test is T7, FEV (Homo sapiens, UniProt Q99581 1-238).
T7 sequence: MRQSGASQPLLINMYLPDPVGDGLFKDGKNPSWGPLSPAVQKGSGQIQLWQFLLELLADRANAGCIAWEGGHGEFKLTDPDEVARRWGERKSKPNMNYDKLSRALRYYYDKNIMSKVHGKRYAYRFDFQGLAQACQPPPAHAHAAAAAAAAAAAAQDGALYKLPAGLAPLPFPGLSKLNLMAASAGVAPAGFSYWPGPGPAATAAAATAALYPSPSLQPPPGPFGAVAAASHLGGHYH
Conditions: protein: recombinant; tags: N-terminal GST; dsDNA, one strand shown. In short, it runs like this: as §1

For the next test, the target named is ETV5 (Homo sapiens, UniProt P41161 1-510). The note with it: protein: recombinant; tags: N-terminal GST; dsDNA, one strand shown. Put shortly: as §1
The target in a further test is HSF1 (Homo sapiens, UniProt Q00613 1-529). The note with it: protein: recombinant; tags: N-terminal GST; chain copies: 3; dsDNA, one strand shown. In short, it runs like this:
as §1

For the next test, the target named is T8, SPIC (Homo sapiens, UniProt Q8N5J4 1-248).
T8 sequence: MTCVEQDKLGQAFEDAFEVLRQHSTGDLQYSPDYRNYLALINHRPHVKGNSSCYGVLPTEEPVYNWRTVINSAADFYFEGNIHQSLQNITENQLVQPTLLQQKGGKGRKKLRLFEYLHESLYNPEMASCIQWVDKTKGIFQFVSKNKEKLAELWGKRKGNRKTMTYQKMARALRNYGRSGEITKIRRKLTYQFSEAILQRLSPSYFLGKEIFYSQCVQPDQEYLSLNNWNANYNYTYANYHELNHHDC
Conditions: protein: recombinant; tags: N-terminal GST; dsDNA, one strand shown. In short, it runs like this: as §1

The next test addresses ELF4 (Homo sapiens, UniProt Q99607 1-663). Conditions: protein: recombinant; tags: N-terminal GST; dsDNA, one strand shown. In short, it runs like this: as §1
For a further test, the target named is T9, ELK4 (Homo sapiens, UniProt P28324-2 1-405).
T9 sequence: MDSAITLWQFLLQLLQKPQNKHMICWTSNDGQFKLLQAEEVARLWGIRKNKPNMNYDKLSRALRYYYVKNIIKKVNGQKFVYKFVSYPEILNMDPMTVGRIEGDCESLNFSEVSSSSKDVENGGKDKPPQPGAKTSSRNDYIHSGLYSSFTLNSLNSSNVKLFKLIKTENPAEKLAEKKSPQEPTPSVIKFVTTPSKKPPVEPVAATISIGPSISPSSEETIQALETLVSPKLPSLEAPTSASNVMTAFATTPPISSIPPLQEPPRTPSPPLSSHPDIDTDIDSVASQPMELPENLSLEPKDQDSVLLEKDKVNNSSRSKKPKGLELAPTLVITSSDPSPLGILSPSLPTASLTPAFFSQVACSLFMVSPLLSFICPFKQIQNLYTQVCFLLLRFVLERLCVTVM
The note with it: protein: recombinant; tags: N-terminal GST; dsDNA, one strand shown. In short, it runs like this:
as §1

A further test deals with T10, ETV2 (Homo sapiens, UniProt O00321 1-342).
T10 sequence: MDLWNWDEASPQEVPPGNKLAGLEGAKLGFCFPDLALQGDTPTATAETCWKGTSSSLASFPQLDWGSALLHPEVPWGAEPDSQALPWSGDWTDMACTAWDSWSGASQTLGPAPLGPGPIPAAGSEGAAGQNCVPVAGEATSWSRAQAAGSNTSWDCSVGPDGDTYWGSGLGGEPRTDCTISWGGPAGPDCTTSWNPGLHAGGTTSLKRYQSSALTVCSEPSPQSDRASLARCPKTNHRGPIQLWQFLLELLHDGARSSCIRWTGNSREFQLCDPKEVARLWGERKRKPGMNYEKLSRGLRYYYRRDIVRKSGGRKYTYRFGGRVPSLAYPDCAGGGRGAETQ
The note with it: protein: recombinant; tags: N-terminal GST; dsDNA, one strand shown. In short, it runs like this:
as §1

The next test concerns the target T11, ELF3 (Homo sapiens, UniProt P78545 1-371).
T11 sequence: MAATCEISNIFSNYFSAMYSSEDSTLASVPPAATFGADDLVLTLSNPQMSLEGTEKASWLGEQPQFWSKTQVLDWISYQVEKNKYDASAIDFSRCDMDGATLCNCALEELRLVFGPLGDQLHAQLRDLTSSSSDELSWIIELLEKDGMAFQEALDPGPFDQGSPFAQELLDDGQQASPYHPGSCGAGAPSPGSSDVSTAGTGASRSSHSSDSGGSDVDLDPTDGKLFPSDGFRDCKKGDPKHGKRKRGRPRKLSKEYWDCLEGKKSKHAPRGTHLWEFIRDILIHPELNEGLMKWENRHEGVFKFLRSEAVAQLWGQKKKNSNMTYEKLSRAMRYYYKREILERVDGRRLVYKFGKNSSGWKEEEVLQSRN
Conditions: protein: recombinant; tags: N-terminal GST; dsDNA, one strand shown. In short, it runs like this:
as §1

A further test deals with CRX (Homo sapiens, UniProt O43186 1-299). The note with it: protein: recombinant; tags: N-terminal GST; dsDNA, one strand shown. Put shortly:
as §1

A further test addresses ETV1 (Homo sapiens, UniProt P50549 1-477). The note with it: protein: recombinant; tags: N-terminal GST; dsDNA, one strand shown. In short, it runs like this: as §1

Sequence of ETV1 (P50549 whole entry): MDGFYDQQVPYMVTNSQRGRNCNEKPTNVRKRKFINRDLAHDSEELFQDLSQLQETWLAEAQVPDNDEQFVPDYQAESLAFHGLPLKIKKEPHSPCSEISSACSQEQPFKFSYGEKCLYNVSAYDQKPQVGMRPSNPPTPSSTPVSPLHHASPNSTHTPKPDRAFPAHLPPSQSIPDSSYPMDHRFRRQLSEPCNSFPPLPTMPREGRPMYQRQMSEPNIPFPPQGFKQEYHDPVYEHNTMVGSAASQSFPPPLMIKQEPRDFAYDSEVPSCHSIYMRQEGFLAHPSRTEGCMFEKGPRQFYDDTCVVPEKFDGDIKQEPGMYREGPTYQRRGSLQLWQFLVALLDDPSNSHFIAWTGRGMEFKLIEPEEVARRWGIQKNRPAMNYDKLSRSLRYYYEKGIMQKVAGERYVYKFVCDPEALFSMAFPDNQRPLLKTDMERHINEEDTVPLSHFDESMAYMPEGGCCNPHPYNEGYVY
Sequence of ETV5 (P41161 whole entry): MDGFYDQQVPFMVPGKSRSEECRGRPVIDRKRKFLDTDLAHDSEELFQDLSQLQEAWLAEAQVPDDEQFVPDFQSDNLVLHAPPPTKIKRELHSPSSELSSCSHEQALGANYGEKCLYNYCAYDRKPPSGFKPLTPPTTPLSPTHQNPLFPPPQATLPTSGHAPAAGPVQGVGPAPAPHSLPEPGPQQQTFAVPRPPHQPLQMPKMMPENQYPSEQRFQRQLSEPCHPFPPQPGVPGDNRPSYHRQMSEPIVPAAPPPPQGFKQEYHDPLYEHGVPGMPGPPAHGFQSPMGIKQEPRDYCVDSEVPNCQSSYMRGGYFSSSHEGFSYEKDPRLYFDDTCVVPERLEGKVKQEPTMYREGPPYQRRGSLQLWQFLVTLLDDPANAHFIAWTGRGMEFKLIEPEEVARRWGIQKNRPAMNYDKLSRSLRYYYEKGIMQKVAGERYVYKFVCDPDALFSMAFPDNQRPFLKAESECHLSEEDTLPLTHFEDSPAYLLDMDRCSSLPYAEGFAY
Sequence of CRX (O43186 whole entry): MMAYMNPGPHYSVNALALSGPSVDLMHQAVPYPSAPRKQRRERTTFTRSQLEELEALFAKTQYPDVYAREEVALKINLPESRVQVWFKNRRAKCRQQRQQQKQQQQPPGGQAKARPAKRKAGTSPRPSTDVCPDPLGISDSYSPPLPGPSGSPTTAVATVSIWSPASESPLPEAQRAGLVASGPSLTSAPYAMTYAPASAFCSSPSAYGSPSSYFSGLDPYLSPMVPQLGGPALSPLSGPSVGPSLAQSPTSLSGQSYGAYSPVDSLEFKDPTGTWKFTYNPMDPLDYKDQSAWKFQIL
Sequence of ELF4 (Q99607 whole entry): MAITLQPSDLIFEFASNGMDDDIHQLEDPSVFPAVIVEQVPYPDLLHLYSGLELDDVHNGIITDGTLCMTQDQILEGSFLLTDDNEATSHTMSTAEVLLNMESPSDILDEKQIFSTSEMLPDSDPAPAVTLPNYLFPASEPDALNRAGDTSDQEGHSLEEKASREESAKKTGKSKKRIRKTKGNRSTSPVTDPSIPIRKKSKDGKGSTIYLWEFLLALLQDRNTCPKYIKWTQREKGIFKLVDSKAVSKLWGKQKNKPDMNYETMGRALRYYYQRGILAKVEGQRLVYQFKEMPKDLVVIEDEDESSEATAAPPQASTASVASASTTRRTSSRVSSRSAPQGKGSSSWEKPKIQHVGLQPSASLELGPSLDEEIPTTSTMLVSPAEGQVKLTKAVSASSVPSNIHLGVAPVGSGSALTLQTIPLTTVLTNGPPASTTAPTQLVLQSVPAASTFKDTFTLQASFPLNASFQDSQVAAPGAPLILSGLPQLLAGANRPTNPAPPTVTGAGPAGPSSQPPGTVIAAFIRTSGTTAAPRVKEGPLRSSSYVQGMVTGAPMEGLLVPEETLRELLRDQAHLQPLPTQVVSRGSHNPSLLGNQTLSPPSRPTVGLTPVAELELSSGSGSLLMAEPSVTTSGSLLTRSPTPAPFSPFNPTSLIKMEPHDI
Sequence of SPIB (Q01892 whole entry): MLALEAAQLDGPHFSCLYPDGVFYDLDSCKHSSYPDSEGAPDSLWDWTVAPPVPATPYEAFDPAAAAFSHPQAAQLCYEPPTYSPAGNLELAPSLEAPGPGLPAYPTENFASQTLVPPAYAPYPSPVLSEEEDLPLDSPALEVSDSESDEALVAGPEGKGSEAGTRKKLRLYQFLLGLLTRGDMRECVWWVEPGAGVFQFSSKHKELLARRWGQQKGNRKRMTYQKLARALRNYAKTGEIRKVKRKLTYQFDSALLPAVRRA
Sequence of HSF1 (Q00613 whole entry): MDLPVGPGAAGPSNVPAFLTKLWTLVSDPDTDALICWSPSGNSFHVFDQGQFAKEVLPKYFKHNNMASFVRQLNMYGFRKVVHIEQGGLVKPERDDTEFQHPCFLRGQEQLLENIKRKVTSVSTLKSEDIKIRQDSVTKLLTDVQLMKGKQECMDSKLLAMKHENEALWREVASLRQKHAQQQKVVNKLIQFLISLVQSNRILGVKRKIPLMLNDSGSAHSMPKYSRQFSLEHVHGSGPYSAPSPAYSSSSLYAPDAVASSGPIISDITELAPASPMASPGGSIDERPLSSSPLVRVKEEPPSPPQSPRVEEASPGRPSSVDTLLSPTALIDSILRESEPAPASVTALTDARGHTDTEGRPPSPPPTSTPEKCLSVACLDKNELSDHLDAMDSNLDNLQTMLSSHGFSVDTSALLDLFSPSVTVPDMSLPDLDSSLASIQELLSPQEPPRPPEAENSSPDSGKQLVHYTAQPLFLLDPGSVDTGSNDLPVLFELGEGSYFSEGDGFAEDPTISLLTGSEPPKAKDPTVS
Sequence of ELF1 (P32519 whole entry): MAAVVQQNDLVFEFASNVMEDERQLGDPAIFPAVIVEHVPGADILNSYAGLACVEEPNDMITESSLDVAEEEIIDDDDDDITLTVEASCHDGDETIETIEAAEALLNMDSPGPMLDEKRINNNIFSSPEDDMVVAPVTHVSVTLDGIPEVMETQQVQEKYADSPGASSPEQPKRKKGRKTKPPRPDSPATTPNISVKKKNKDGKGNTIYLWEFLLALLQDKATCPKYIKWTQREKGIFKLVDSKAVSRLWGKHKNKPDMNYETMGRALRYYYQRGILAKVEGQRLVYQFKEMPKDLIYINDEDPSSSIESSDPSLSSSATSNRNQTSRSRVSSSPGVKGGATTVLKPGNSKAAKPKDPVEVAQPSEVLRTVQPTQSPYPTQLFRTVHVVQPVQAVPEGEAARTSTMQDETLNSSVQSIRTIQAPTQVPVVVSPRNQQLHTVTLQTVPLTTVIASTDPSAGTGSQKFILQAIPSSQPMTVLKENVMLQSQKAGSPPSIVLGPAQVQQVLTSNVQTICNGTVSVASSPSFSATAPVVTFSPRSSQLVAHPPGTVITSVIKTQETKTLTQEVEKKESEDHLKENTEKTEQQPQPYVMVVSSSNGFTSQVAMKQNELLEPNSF

For CAGGAT, the binding signal in the test with FLI1 is 1.23 fold enrichment (6-mer frequency, TF over GST control); with ELK1 it was 1.16 fold enrichment (6-mer frequency, TF over GST control); with GABPA it was 1.13 fold enrichment (6-mer frequency, TF over GST control); with ERG, 1.2 fold enrichment (6-mer frequency, TF over GST control); with ELF1, 1.14 fold enrichment (6-mer frequency, TF over GST control); with EHF, 1.19 fold enrichment (6-mer frequency, TF over GST control). Also, the binding signal is 1.1 fold enrichment (6-mer frequency, TF over GST control) in the test with SPI1; 1.29 fold enrichment (6-mer frequency, TF over GST control) with SPIB; 1.04 fold enrichment (6-mer frequency, TF over GST control) in the test with ELK3; 1.27 fold enrichment (6-mer frequency, TF over GST control) with FEV; 1.19 fold enrichment (6-mer frequency, TF over GST control) with ETV5; 1.08 fold enrichment (6-mer frequency, TF over GST control) with HSF1. Moreover, the binding signal with SPIC was 1.04 fold enrichment (6-mer frequency, TF over GST control); in the test with ELF4, 1.11 fold enrichment (6-mer frequency, TF over GST control); with ELK4, 1.23 fold enrichment (6-mer frequency, TF over GST control); with ETV2, 1.15 fold enrichment (6-mer frequency, TF over GST control); with ELF3, 1.12 fold enrichment (6-mer frequency, TF over GST control); with CRX, 1.35 fold enrichment (6-mer frequency, TF over GST control). Further, the binding signal in the test with ETV1 was 1.34 fold enrichment (6-mer frequency, TF over GST control).
